This note sets out measurements from PubChem BioAssay AID651791 (National Center for Advancing Translational Sciences (NCATS), 2012).

Molecules are shown by their SMILES. Results filed as inconclusive are left out. Activity calls are given as the source filed them. Calls follow the shape of the dose curve; as a rule, active = well fitted inhibition curve with a large enough effect; inconclusive = small, poorly fitted or top-dose-only effect; inactive = no such curve, though single readings can be large or run the other way.
Potency is read from the fitted curve at half-maximal effect.

This assay is described as follows: InCell qHTS Assay for Inhibitors of the mTORC1 Signaling Pathway in MEF (Tsc2-/-, p53-/-) Cells: Hit Validation. Also: nearly all actives have a fitted effect of over 75% in size. The settings on record: phospho-rpS6 immunofluorescence, 24 h; activity change, negative = inhibition: at 38.3 µM (top of the series). From the text:
The mammalian target of rapamycin (mTOR) is an intracellular serine/threonine kinase Aberrant regulation of mTOR signaling plays a causative role in a number of human diseases, including cancer, benign tumors such as lymphangioleiomyomatosis (LAM) and Tuberous Sclerosis Complex (TSC), and metabolic diseases such as diabetes and obesity. This project aims to identify inhibitors of ribosomal protein S6 (rpS6) phosphorylation. The phosphorylation of rpS6 is a key event downstream of mTOR activation. The assay uses a phospho-specific antibody of phospho-rpS6 to detect inhibitors of mTOR activation. Mutations in the Tsc1 and Tsc2 genes are the underlying genetic lesions responsible for TSC, causing constitutive activation of the mTORC1 pathway and leading to profound effects on cell metabolism. Aberrant metabolism in cancer has recently received significant attention as a target to develop therapeutic agents in the treatment of cancer.1 As Tsc2-/- cells have lost the ability to respond to energy and growth factor deprivation, these cells are unable to properly down regulate cellular biosynthetic processes in response to metabolic stress, and are thus extremely sensitive to glucose deprivation-induced death.2 A central goal of this project is to explore the unique cell survival and metabolic properties of cells with Tsc1 or Tsc2 by screening for compounds that selectively target the Tsc2-/- MEFs by screening both Tsc2-/- and WT MEF cell lines. We hope to better understand these aspects of TSC physiology in order to exploit them for therapeutic benefit. NIH Molecular Libraries Probe Production Centers Network [MLPCN] NIH Chemical Genomics Center [NCGC] MLPCN Grant: NS059428 Assay Submitter (PI): Blenis, John; Harvard University
For quantitative high throughput analysis of mTORC1 signaling, we developed a cell-based assay for immuno-fluorescence based detection of rpS6 phosphorylation on the Acumen Explorer that will be used a platform for the primary small molecule screen. Mouse embryonic fibroblasts (MEFs) are cultured in 1536-well plates using DMEM + 10% FBS. Twenty-four hrs after plating, test compounds (solubilized in DMSO) are delivered and incubated with the cells for 24 hrs at 37 degree Celsius. Following the incubation, media with compound is aspirated and the cells are fixed in 4% paraformaldehyde (PFA) containing PBS + 0.2% TX-100. Next, PFA is aspirated, cells are washed two times with PBS plus 0.2% TX-100 and the cells are blocked for 1 hr at room temperature (blocking buffer: LiCOR Blocking Buffer plus 0.2% TX-100). This is followed by aspiration and staining with Alexa-488 conjugated-phospho-rpS6 Ser235/236 antibody for 2 hours at room temperature (Cell Signaling Technology # 4803, 1:50 dilution in blocking buffer). Cells are washed two times with PBS plus 0.2% TX-100, and stained with 10 uM propidium iodide (PI) for 20-25 minutes for cell number measurement (1:500 dilution of Hoescht staining is also added for IN Cell imaging). The plates are scanned on the Acumen Explorer laser scanning instrument (TTP Labtech) using the 488nm laser for simultaneous excitation of the Alexa-488 and PI. The fluorescence emission from the Alexa-488 conjugated rpS6 phospho-235/236 antibody staining is selected using a […] band pass filter. Fluorescence emission from the PI stain is selected using a 575-640 nm band pass filter. The normalized phospho-S6 staining is calculated as the ratio of the integrated Alexa 488 intensity divided by the integrated PI intensity for the single concentration rapamycin control (7.5 nM) and DMSO columns. […] Inhibition of the pathway is defined based on the normalized phospho-S6 intensity in rapamycin treated cells. […]
As to `CCCCN1C(=O)C(O)(c2c(C)[nH]c3ccccc23)c2cc(Br)ccc21` (stereo not given), the activity change, negative = inhibition is -21.8%.
`Cc1c(C(=O)OC2CCC(C)CC2)[nH]c2c1C(=O)CC(c1ccccc1Cl)C2` (stereo not given): the activity change, negative = inhibition is -100%.
Take `COc1ccccc1-c1noc(CSc2nc3ccc(C)cc3[nH]2)n1`: the activity change, negative = inhibition was -100%.
Still for that read-out and setting: the same measure for `CCC1=Nc2cc(C(=O)NC3CCCC3)ccc2Sc2ccc(Cl)cc21`: -100%.
Regarding `CC1=C(C(=O)Nc2ccc(C)cc2C)C(c2cc(Br)ccc2F)n2ncc(C(=O)Nc3ccc(C)cc3)c2N1` (stereo not given), the Potency is 14.7 µM (active).
Regarding `CCOC(=O)c1cnc2c(ccc3ccccc32)c1Nc1ccc(OC)cc1OC`, the activity change, negative = inhibition was -100%.
As for `Cc1ccccc1CS(=O)(=O)c1ncc(Cl)c(C(=O)Nc2nnc(C(C)C)s2)n1`, the Potency is 18.5 µM (active).
As to `CCOC(=O)c1cnc2ccc(OCC)cc2c1NCCc1ccc(OC)c(OC)c1`, the activity change, negative = inhibition is -100%.
`CCS(=O)(=O)c1ccccc1C(=O)N(Cc1cccnc1)c1nc2cc(C)c(C)cc2s1`: the activity change, negative = inhibition is -100%.
The same measure, in the same setting: the same measure for `CC(C)(C)c1ccc(C2NC(=O)c3n[nH]c(-c4cccs4)c32)cc1` (stereo not given): -100%; for `CC(=O)N1CCCc2cc(S(=O)(=O)N(Cc3ccccc3)C(C)C)ccc21`: -100%.
On the same count and under the same terms, the same measure for `Cn1ccc2c(OCC(=O)Nc3ccc(OC(F)(F)F)cc3)cccc2c1=O`: -100%; for `CCSc1oc(-c2ccc(F)cc2)nc1S(=O)(=O)c1ccc(C)cc1`: -100%; for `CCOC(=O)N1CCN(Cc2nc3cc(NC(=O)c4ccc(F)cc4)ccc3n2C(C)C)CC1`: -100%.
Take `CCn1c(=O)sc2cc(NS(=O)(=O)c3ccc(F)c(C)c3)ccc21`: the activity change, negative = inhibition is -100%.
As for `CC(C)S(=O)(=O)c1oc(-c2ccc(F)cc2)nc1S(=O)(=O)c1ccc(F)cc1`, the Potency is 0.927 µM (active).
Consider `COc1cc(OC)cc(C(=O)NCc2ccc3c(c2)CCN3C(=O)c2ccccc2)c1`, for which the activity change, negative = inhibition was -100%.
The same measure, in the same setting: the same measure for `CCCCNC(=O)CSc1nc2nc(C)c(Cc3ccccc3C)c(C)n2n1`: -100%.
As to `CCCS(=O)(=O)c1ncc(Cl)c(C(=O)N2CCN(c3ccc(OC)cc3)CC2)n1`, the Potency is 1.85 µM (active).
As for `Cc1n[nH]c(C)c1S(=O)(=O)N(CC(=O)Nc1ccc(C(F)(F)F)cc1)c1ccc(C(C)C)cc1`, the activity change, negative = inhibition was -23.7%.
Take `COc1ccc(OC)c(C(=O)CC2(O)C(=O)N(Cc3ccccc3C)c3ccccc32)c1` (stereo not given): the activity change, negative = inhibition is -100%.
Still for that read-out and setting: next, `CCOc1ccccc1NC(=O)CN1C(=O)C(=O)c2ccccc21`: -100%.
Consider `Cc1ccc(CN2C(=O)C(=O)c3cc(Br)cc(C)c32)cc1`, for which the Potency is 18.5 µM (active).
On to `O=C(Cn1c(=O)c2cccn2c2ccccc21)NCc1ccccc1F`, for which the activity change, negative = inhibition was -100%.
As for `CCOC(=O)N1CCN(Cc2nc3cc(NC(=O)c4cccc(C)c4)ccc3n2C(C)C)CC1`, the activity change, negative = inhibition was -100%.
`CC(C)(C)C(=O)Nc1ccc(-c2nc3ccc(NC(=O)C(C)(C)C)cc3[nH]2)cc1`: the activity change, negative = inhibition is -27%.
Still for that read-out and setting: next, `CCNc1nc2c(c(=O)[nH]c(=O)n2C)n1CC(O)COc1ccc(Cl)cc1Cl` (stereo not given): -100%; `CCOC(=O)c1cnc2ccc(OC)cc2c1NCCc1ccccc1`: -100%.
As for `Cc1ccc(C)c(NC(=O)Nc2cc3c(cc2N2CCCCC2)n(C)c(=O)n3C)c1`, the activity change, negative = inhibition is -100%.
Still for that read-out and setting: the same measure for `CC(C)c1ccc(C2Sc3ccccc3NC3=C2C(=O)c2ccccc23)cc1` (stereo not given): -100%; for `O=C(Nc1cccc(C(F)(F)F)c1)c1cnn(-c2cccc(F)c2)c1C1CCNCC1`: -100%; for `COc1cc(C(=O)CC2(O)C(=O)N(Cc3ccccc3Cl)c3ccccc32)cc(OC)c1OC` (stereo not given): -3.93%.
Still for that read-out and setting: the same measure for `CC1CCCN(CCCNC(=O)c2ccc3c(c2)N(Cc2ccc(Cl)cc2)C(=O)c2ccccc2S3(=O)=O)C1` (stereo not given): -100%.
Still for that read-out and setting: the same measure for `COC(=O)c1cc2sc(C)cc2n1Cc1ccccc1`: -100%.
Turning to `Cc1nc2nncn2c(NCc2ccc(F)cc2)c1C`, the activity change, negative = inhibition was -100%.
`CCOC(=O)C1=C(CN2CCN(c3cc(C)ccc3C)CC2)NC(=O)NC1c1ccc(Cl)cc1` (stereo not given): the activity change, negative = inhibition is -100%.
As to `CC1CCN(S(=O)(=O)c2ccc(C(=O)Nc3sc4c(c3C(N)=O)CC(C)(C)NC4(C)C)cc2)CC1`, the Potency was 14.7 µM (active).
In the case of `CCc1ccc(-n2c(=O)c3c4c(sc3n(CC(=O)c3ccc(F)cc3)c2=O)CCC4)cc1`, the Potency is 9.27 µM (active).
In the case of `Cc1ccc(NC(=O)CCNS(=O)(=O)c2cccc3nonc23)cc1Cl`, the activity change, negative = inhibition was -100%.
`CCOc1ccc(NC(=O)CN2C(=O)C(c3ccc(Cl)cc3)=NC2(C)C)cc1`: the activity change, negative = inhibition was -100%.
